Assay results reported in patent US20150152398, “Endoribonuclease and Methods of Use Thereof” (The Regents of the University of California, published 2015).

Target: T1, TtCas6A R129A (Thermus thermophilus HB8, R129A)
T1 chain: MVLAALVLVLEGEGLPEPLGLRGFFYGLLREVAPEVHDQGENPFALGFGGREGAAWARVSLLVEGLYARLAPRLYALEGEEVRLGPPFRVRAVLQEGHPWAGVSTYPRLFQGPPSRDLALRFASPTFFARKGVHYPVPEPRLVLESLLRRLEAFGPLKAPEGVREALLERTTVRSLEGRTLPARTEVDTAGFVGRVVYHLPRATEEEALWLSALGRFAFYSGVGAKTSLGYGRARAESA
Experiment: EMSA; Kd in FIG. 24D only
Conditions: chain copies: 2 inferred; label: 5'-32P (EMSA); hairpin; ssRNA
Source text: FIG. 22 illustrates that TtCas6A and TtCas6B both cleave repeats R1 and R3 and retain their cleaved products. (A) Sequences and predicted secondary structures of T. thermophilus CRISPR repeats. Sites of cleavage are indicated with blue arrows. TtCas6e (TTHB192) cleaves repeat R2, while TtCas6A (TTHA0078) and TtCas6B (TTHB231) both cleave repeats R1 and R3. (B) Cleavage product binding affinities of TtCas6A and TtCas6B enzymes. Maltose binding protein (MBP)-fused TtCas6A or TtCas6B were bound to in 5′-radiolabelled, vitro transcribed R1 and R3 RNAs. Bound and unbound fractions were resolved by electrophoresis on a native polyacrylamide gel and visualized by phosphorimaging. The data for these and all subsequent binding assays were fit with standard binding isotherms (solid line). Error bars on each data point denote standard error of the mean (SEM) from three independent experiments. (C) Experiments to confirm single turnover. RNA cleavage assays were carried out at indicated protein:RNA ratios. RNA cleavage was monitored using denaturing polyacrylamide gel electrophoresis. The data from these and all subsequent endoribonuclease activity assays were fit with single exponential curves to yield first-order rate constants. (Top to bottom: FIG. 22A, SEQ ID NOs: 1, 2, 55).
To test the importance of the stem sequence for substrate RNA recognition by TtCas6A, a series of EMSAs was performed using R1 repeat-derived RNAs that carried single base pair substitutions (C-G→A-U). All mutant RNAs contained the complete 5′ segment and additional two nucleotides downstream of the cleavage site. Compared to the wild-type RNA, substitution of any of the four C-G base pairs in the stem led to about five-fold decrease in affinity (FIG. 24C). This is consistent with the observation that the lower three C-G base pairs are specifically read out by Arg129. The binding defect observed upon mutation of the closing (uppermost) base pair could be due to loss of stability of the stem-loop structure, which is determined by the closing base-pair (Serra et al, 1993). To further investigate the protein determinants of RNA binding, we tested the TtCas6A mutants H37A and R129A and performed binding assays using substrates R1 and R3 (FIG. 24D).

Row | Sequence | binding signal
1 | GUUGCAAGGGAUUGAGCCCCGUAAGGGGAUUGCGAC | ~260 fold lower affinity than WT
2 | GUUGCAAACCUCGUUAGCCUCGUAGAGGAUUGAAAC | ~290 fold lower affinity than WT
